Measured values: paper PMC4336329 (PLoS ONE, 2015)
The campaign covered roughly 310,000 compounds. About 14,000 (4.5%) showed an effect of 50% or more. The effect is printed as a negative number. This is one part of a sample in which strong results are shown more often than they occur.

Biological target: human ether-à-go-go-related gene (hERG) potassium channel (human, UniProt Q12809)
Experiment: primary screen, population patch clamp on CHO cells stably expressing hERG; higher = less effect of the substance
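Also: peak tail current of the secondary pulse compared with the same well before compound.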

human ether-à-go-go-related gene (hERG) potassium channel, sequence (Q12809 whole entry, looked up): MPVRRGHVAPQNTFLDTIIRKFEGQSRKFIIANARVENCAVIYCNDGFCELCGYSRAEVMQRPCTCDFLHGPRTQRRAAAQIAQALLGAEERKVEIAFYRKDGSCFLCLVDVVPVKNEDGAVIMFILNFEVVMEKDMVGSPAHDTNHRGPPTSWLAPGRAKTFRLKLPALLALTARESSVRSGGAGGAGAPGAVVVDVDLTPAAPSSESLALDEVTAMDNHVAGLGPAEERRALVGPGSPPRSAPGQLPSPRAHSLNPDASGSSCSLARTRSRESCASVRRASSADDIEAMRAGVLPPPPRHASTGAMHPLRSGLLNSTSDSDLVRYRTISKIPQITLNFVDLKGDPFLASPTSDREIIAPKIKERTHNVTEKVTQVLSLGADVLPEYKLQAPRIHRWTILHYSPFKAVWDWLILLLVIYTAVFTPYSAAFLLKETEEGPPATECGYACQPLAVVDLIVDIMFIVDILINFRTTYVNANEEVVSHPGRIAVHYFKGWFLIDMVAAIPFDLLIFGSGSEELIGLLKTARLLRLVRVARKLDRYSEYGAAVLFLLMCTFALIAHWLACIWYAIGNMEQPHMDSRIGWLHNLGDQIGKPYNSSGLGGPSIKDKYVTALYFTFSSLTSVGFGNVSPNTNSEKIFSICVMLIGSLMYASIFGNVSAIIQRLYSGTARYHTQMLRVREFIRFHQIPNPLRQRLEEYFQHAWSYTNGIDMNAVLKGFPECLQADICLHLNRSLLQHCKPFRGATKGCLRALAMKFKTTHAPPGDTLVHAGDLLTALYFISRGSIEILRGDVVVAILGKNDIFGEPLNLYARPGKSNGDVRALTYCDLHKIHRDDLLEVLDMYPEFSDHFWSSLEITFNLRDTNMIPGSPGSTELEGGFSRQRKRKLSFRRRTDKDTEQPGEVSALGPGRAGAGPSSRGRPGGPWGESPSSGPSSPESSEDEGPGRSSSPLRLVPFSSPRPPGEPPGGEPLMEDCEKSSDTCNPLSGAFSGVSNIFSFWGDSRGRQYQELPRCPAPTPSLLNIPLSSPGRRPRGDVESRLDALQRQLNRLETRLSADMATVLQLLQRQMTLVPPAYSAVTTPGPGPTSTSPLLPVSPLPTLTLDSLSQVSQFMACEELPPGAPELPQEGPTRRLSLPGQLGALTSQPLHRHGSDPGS

Compound | hERG current change (%, negative = inhibition) at 10uM
CCc1ccccc1NC(=O)C/C(C)=N/NC(=O)COc1ccccc1C | 9.02%
COc1ccc(CCNC(=O)CSc2nc(=O)n3cccc(C)c3n2)cc1OC | 15.8%
COc1ccccc1N1CCN(C2CCCN(C(=O)c3oc(C)cc3C)C2)CC1 (stereo not drawn) | -47.9%
CCCCn1c(NC(=O)c2ccc(F)cc2)c(C#N)c2nc3ccccc3nc21 | 6.88%
O=C(Cc1ccc(S(=O)(=O)N2CCOCC2)s1)NCCC(c1ccccc1)c1ccccc1 | -54.8%
O=C(N/N=C/c1ccc(OC(=O)c2cccc(F)c2)cc1)c1cccnc1 | -69.6%
Cc1ccc(-n2nc(C)c3c(C)c(CCC(=O)NCCCOC(C)C)c(C)nc32)cc1 | -53.1%
COc1ccc(/C(C)=N/NC(=O)Cc2ccc(Cl)cc2)cc1 | 14.6%
CC(O)CC(C(=O)NNc1ccccc1)C(=O)NNc1ccccc1 (stereo not drawn) | 21%
CC(=O)N1CCC(=O)N(C(C)C)c2ccccc21 | 3.9%
COc1ccc(CNC(=O)c2c(C)nc3ccccn23)cc1 | -12.1%
CC12CCC(=O)N1C(C(=O)NCc1ccccc1Cl)CS2 (stereo not drawn) | -9.42%
Cc1cc(NC(=O)CSc2nc3ccsc3c(=O)n2NC(=O)c2ccccc2)no1 | -1.69%
COc1ccc(CN2CCN(Cc3ccccc3F)CC2)c(OC)c1.O=C(O)C(=O)O | -68.5%
COc1ccc(NC(=S)N(CCN(C)C)C(C)c2ccco2)cc1Cl (stereo not drawn) | -36.3%
COc1cccc(C2(C)NC(=O)N(CC(=O)c3cc(C)n(C4CC4)c3C)C2=O)c1 (stereo not drawn) | -35.8%
Cc1ccc(S(=O)(=O)N2CCCCC2C(=O)O)cc1 (stereo not drawn) | 6.47%
O=C(Cn1cnnn1)NCCc1ccc(Cl)cc1Cl | -19.6%
Cc1ccc(/C([O-])=C(/C(=S)NCc2ccco2)[n+]2ccccc2)cc1[N+](=O)[O-] | -18%
Cc1ccc(CN2CCN(C(=O)c3ccncc3)CC2)cc1.O=C(O)C(=O)O | -0.159%
CN(Cc1ccccc1)C(=O)c1ccc(NC(=O)c2ccccc2)cc1 | -59.9%
O=C(c1ccc(F)cc1)C1CCN(Cc2ccc(F)cc2)CC1 | -47.7%
O=C(Nc1cc(C(F)(F)F)ccc1Cl)c1ccc(NC(=O)C(F)(F)F)cc1 | 0.159%
O=C(NCCCn1ccnc1)c1ccc(Cl)c(Cl)c1 | -17.3%

Compound | hERG current change (%, negative = inhibition) at 10uM
CCOC(=O)CN1C(=O)Nc2ccc(Br)cc2C1c1ccccc1 (stereo not drawn) | -56.7%
O=C(Nc1ccnn1C1CCN(Cc2ccc(C#CCCO)cc2)CC1)c1cccc(F)c1 | -77.3%
CN(C)S(=O)(=O)c1ccc(NC(=O)Cn2ccsc2=N)cc1 | 13.7%
Cc1ccc(CC(=O)NC2CCN(Cc3ccccc3)CC2)cc1 | -12.7%
COc1cc(/C=C(\C#N)C(=O)Nc2ccccc2F)ccc1OCCN1CCOCC1 | -64.6%
O=C(Cc1ccc(Cl)cc1)c1c[nH]c(C(=O)NCc2cccnc2)c1 | -0.756%
Cc1ccc(/C=C/C(=O)NC2CCS(=O)(=O)C2)cc1 (stereo not drawn) | 20.6%
Cl.N=c1n(Cc2ccc(Cl)cc2)c2ccccc2n1CC(O)c1ccco1 (stereo not drawn) | -64.1%
O=C(NCCS(=O)(=O)N1CCN(c2cccc(Cl)c2)CC1)c1ccco1 | -73.8%
CCC(=O)c1ccc(OCC(O)Cn2nc(C)cc2C)cc1 (stereo not drawn) | -7.44%
Fc1ccc(C2c3cccn3CCN2C(=S)Nc2cccc(Br)c2)cc1 (stereo not drawn) | 19.4%
O=C(NCCN1CCOCC1)C1CCN(c2ncnc3c2sc2cccc(F)c23)CC1 | -25.6%
Cc1oc(-c2cc(F)cc(F)c2)nc1CN1CCN(C(=O)c2ccco2)CC1 | -40.5%
COc1ccc(N2CC(C(=O)N3CCC(c4nc5ccccc5[nH]4)CC3)CC2=O)cc1 (stereo not drawn) | -19.3%
Cc1cc(N2CCN(Cc3nc(-c4ccc(F)cc4)oc3C)CC2)cc(C)n1 | -53.8%
O=C(c1cc(COc2ccc(F)cc2F)on1)N1CCN(C(=O)c2ccco2)CC1 | -57.3%
COc1ccccc1NC(=O)N1CCC(C(=O)c2ccc(F)cc2)CC1 | 0.487%
CC1=NN(C(=O)c2ccc(Cn3ccc([N+](=O)[O-])n3)cc2)C(O)(C(F)(F)F)C1 (stereo not drawn) | -8.73%
O=C(Nc1nccs1)c1ccc(S(=O)(=O)N2CCCCC2)cc1 | 3.29%
O=C(C1CCC1)N1CCC(O)(c2cccc(F)c2)CC1 | 14.6%
COc1ccc(S(=O)(=O)Nc2ccccc2C(=O)N2CCOCC2)cc1C | -0.937%
O=C(NCCN1CCN(c2ccccc2)CC1)Nc1cccc(Cl)c1 | -55.7%
CS(=O)(=O)n1nc(-c2ccco2)nc1N | 20.3%
Cc1ccc(S(=O)(=O)N2CCOCC2)c2nsnc12 | -3.38%
